# Source: a collection of fitness landscapes (doi:10.1126/science.1257360)
# Over roughly 140,000 sequences, “enrichment ratio after two sorts for PhoP signalling” has its median near 0; the highest 2% begin near 11. The list comes from a sample in which the highest values are over-represented; it also holds similar and randomly drawn sequences.
# B1: PhoQ; a variant is named by its letters at X, in order, P23837 (parent)
# chain: MKKLLRLFFPLSLRVRFLLATAAVVLVLSLAYGMVALIGYSVSFDKTTFRLLRGESNLFYTLAKWENNKLHVELPENIDKQSPTMTLIYDENGQLLWAQRDVPWLMKMIQPDWLKSNGFHEIEADVNDTSLLLSGDHSIQQQLQEVREDDDDAEMTHSVAVNVYPATSRMPKLTIVVVDTIPVELKSSYMVWSWFIYVLSANLLLVIPLLWVAAWWSLRPIEALAKEVRELEEHNRELLNPATTRELTSLVRNLNRLLKSERERYDKYRTTLTDLTHSLKTPLXXLQXXLRSLRSEKMSVSDAEPVMLEQISRISQQIGYYLHRASMRGGTLLSRELHPVAPLLDNLTSALNKVYQRKGVNISLDISPEISFVGEQNDFVEVMGNVLDNACKYCLEFVEISARQTDEHLYIVVEDDGPGIPLSKREVIFDRGQRVDTLRPGQGVGLAVAREITEQYEGKIVAGESMLGGARMEVIFGRQHSAPKDE
# Variants of: B1
# Assay: enrichment ratio after two sorts for PhoP signalling (ratio (wild type AVST 3.29)); higher = more functional
# Settings: with PhoP (E. coli)
row,Variant,enrichment ratio
1,IKGI,≤ 0.25
2,DLMM,≤ 0.25
3,RFVW,≤ 0.25
4,QQLG,2.01
5,YTCS,≤ 0.25
6,TTCT,12.8
7,TTCG,30.3
8,TTCS,18.7
9,YTCV,≤ 0.25
10,LTCG,≤ 0.25
11,YTCT,≤ 0.25
12,TTCV,17.3
13,ITCV,≤ 0.25
14,ITCS,≤ 0.25
15,ITCT,≤ 0.25
16,YTCG,≤ 0.25
17,ATPS,≤ 0.25
18,KDFS,≤ 0.25
19,PMMQ,≤ 0.25
20,YYTW,≤ 0.25
21,RVTP,≤ 0.25
22,FDKV,≤ 0.25
23,TTCI,15.8
24,TTCE,8.85
25,TTCK,5.62
26,LIVW,≤ 0.25

row,Variant,enrichment ratio
1,ATMF,16
2,CTSF,3.85
3,GTSM,10.6
4,ATSM,16.9
5,AIMF,0.847
6,ITSF,≤ 0.25
7,ATSF,11.9
8,ATHF,≤ 0.25
9,YDSM,≤ 0.25
10,PAWP,≤ 0.25
11,TTFE,≤ 0.25
12,ANLY,12
13,TKLY,16.4
14,HKLY,≤ 0.25
15,KKLY,≤ 0.25
16,AYLY,≤ 0.25
17,AKLY,19.7
18,GNLY,3.04
19,AILY,1.94
20,DNLY,≤ 0.25
21,LENP,≤ 0.25
22,YGNS,≤ 0.25
23,ELCS,≤ 0.25
24,SDHR,≤ 0.25
25,RTCY,≤ 0.25
26,FQWN,≤ 0.25

row,Variant,enrichment ratio
1,STYS,0.267
2,MKYS,≤ 0.25
3,MMYS,≤ 0.25
4,QRYS,≤ 0.25
5,MEYS,25.6
6,KCYS,≤ 0.25
7,MLYS,≤ 0.25
8,QEYS,37
9,MCYS,12.8
10,LVRD,≤ 0.25
11,RKTS,≤ 0.25
12,MAFY,5.02
13,VGMW,≤ 0.25
14,GGMD,≤ 0.25
15,VGMG,≤ 0.25
16,LGMA,≤ 0.25
17,TGMI,13.2
18,VGMI,20.4
19,RGMI,≤ 0.25
20,LGMI,12.6
21,NIMI,≤ 0.25
22,LGMS,≤ 0.25
23,NGMI,0.49
24,GGMI,12.3
25,DSTD,≤ 0.25
26,HLRM,≤ 0.25

row,Variant,enrichment ratio
1,IPWT,≤ 0.25
2,WPQK,≤ 0.25
3,TMAW,≤ 0.25
4,WDLT,≤ 0.25
5,GWGM,≤ 0.25
6,HMWI,≤ 0.25
7,PRFL,≤ 0.25
8,DFQL,≤ 0.25
9,AGMS,3.53
10,AGMI,16.4
11,AGMG,≤ 0.25
12,NSFT,≤ 0.25
13,YKQH,≤ 0.25
14,HDPL,≤ 0.25
15,TNSV,19.4
16,ANSV,7.03
17,MNSK,≤ 0.25
18,MNIV,≤ 0.25
19,LNSV,≤ 0.25
20,MNSV,16.9
21,QING,≤ 0.25
22,PDEL,≤ 0.25
23,TSHN,0.659
24,ENQD,≤ 0.25
25,LCTQ,≤ 0.25
26,HKTQ,≤ 0.25

row,Variant,enrichment ratio
1,NNTQ,≤ 0.25
2,TSTQ,16
3,MKTQ,≤ 0.25
4,TMTQ,14.3
5,NGTQ,≤ 0.25
6,TKTQ,12.6
7,KSTQ,≤ 0.25
8,MMTQ,≤ 0.25
9,TGTQ,17.7
10,TMLA,2.72
11,LGMC,≤ 0.25
12,NWTN,≤ 0.25
13,VCIS,0.315
14,QCCN,≤ 0.25
15,PNLQ,1.01
16,SPYC,≤ 0.25
17,YNMF,≤ 0.25
18,LKVT,≤ 0.25
19,SFHI,≤ 0.25
20,VLMY,≤ 0.25
21,EGRC,≤ 0.25
22,EQYD,≤ 0.25
23,TITQ,12.5
24,SGTQ,17.4
25,TILA,4.43
26,SGTW,≤ 0.25

row,Variant,enrichment ratio
1,SLTQ,6.15
2,STTQ,6.67
3,SQTQ,11.3
4,KYTQ,≤ 0.25
5,NMTQ,≤ 0.25
6,VCDC,≤ 0.25
7,KHCF,≤ 0.25
8,TKQF,≤ 0.25
9,VNQI,≤ 0.25
10,MAYI,21.1
11,MAAY,≤ 0.25
12,NAYE,≤ 0.25
13,FDYV,≤ 0.25
14,MAYF,16.5
15,MAYV,15.4
16,FDYF,≤ 0.25
17,MEYE,≤ 0.25
18,NAYV,≤ 0.25
19,MAYK,≤ 0.25
20,MAYE,33.3
21,MEYF,≤ 0.25
22,MGDQ,≤ 0.25
23,VFQR,≤ 0.25
